# Compound activity as filed in PubChem BioAssay.
# Sampled rows, rich in hits. Any-hit rate of the full collection: about 10%.
# JMJD2A Tudor inh: inhibitors of human JMJD2A Tudor domain | AlphaScreen JMJD2A-Tudor / H3K4me3 peptide binding | Potency, µM (highest dose often 114 µM), hits mostly inhibitors | 390,000 compounds, 4.4% hits | AID 504339; further: nearly all actives have a fitted effect of over 50% in size
# Target sequence (O75164 whole entry, looked up, the tested form may be a part): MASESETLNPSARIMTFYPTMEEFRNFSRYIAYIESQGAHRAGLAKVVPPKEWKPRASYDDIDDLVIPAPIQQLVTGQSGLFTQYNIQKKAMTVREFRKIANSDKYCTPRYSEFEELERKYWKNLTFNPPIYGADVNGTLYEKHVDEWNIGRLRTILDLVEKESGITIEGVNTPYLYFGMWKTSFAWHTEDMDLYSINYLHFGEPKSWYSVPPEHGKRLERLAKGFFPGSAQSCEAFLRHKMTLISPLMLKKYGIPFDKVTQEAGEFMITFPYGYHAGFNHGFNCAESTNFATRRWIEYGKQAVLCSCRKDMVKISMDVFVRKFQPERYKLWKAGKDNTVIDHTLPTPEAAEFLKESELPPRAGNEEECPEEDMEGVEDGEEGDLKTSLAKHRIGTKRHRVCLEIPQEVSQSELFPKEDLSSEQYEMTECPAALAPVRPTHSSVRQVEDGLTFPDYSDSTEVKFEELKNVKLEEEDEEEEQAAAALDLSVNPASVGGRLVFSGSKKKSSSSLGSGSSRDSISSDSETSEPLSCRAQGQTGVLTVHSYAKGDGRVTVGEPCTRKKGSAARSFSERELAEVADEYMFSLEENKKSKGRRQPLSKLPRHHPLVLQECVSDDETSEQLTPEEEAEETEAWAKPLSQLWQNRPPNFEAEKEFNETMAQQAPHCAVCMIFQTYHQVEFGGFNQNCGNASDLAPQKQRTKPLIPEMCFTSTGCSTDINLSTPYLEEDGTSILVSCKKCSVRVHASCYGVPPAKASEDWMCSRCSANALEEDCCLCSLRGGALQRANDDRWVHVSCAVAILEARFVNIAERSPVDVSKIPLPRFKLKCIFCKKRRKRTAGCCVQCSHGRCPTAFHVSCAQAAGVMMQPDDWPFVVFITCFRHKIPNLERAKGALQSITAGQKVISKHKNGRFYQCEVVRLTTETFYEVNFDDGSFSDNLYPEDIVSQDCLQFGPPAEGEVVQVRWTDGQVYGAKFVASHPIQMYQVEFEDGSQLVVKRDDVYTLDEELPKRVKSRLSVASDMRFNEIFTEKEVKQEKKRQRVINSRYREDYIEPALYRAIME
# BAZ2B block: BAZ2B (human) inhibition | Q9UIF8 | AlphaScreen BAZ2B-H3K14Ac peptide displacement | Potency, µM (series often up to 114 µM), usual class: inhibitors | 360,000 compounds, 4.4% hits | AID 504333; further: nearly all actives have a fitted effect of over 60% in size
#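 AlphaScreen displacement: compounds (up to 110uM) incubated 30 min at room temperature with a preformed 50 nM BAZ2B/50 nM biotinylated H3K14Ac peptide complex in PBS pH 7.4 with Tween-20. Donor and acceptor beads at 10 ug/mL final added, 20 min light-protected before reading.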
# Six1-Eya2 blk: inhibitors of human Six1/Eya2 interaction. 360,000 compounds, 0.56% hits. Q15475+O00167. activity change, % (test concentration not listed). AlphaScreen GST-Six1/His-Eya2 binding, biochemical; stronger effect = lower value; in the data active means activity change below about -65%; inconclusive means mostly about -30% to -63%
#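 AlphaScreen with GST-Six1 and His-Eya2 (5X mix: 250 nM and 500 nM), glutathione donor and nickel acceptor beads; buffer 50 mM Tris pH 8.0, 300 mM NaCl, 1 mM TCEP; 1 h at 37 C in the dark.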
# HP1b chromo inh: HP1-beta chromodomain-methylated histone interaction inhibition; P83916; AlphaScreen HP1-beta / biotin-H3K9me3 peptide binding; Potency, µM (doses to about 114 µM), most hits filed as inhibitors; 390,000 compounds, 0.56% hits; AID 540317; further: nearly all actives have a fitted effect of over 70% in size
#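 Compound inhibition of the preformed complex between 50 nM HP1-beta and 50 nM biotinylated H3K9me3 peptide was read by AlphaScreen. Buffer was PBS pH 7.4 with 0.01% Tween-20. Incubations ran 30 min at room temperature, with 10 ug/mL donor/acceptor beads.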
# CtBP-E1A inh: CtBP/E1A binding inhibition | AlphaScreen GST-E1A/His-CtBP binding, 1536-well; stronger effect = lower value | activity change, % (no concentration beside the values) | 340,000 compounds, 0.49% hits | AID 651724; in the data active means activity change below about -65%; inconclusive means mostly about -30% to -63%
#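 GST-E1A and His-tagged CtBP (125 nM each as 5X stock) were preincubated with pin-transferred compound for 2 h at 37 °C in the dark, then glutathione donor and nickel acceptor beads were added for 1 h before AlphaScreen reading.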
# G9a inh: blocks human histone lysine methyltransferase G9a; Potency, µM (titrated, usually from 102 µM), hits mostly inhibitors; 350,000 compounds, 8.8% hits; G9a H3K9 monomethylation, AlphaScreen, 2 h; Q96KQ7; AID 504332; further: nearly all actives have a fitted effect of over 75% in size
#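 Chemiluminescent proximity detection of H3K9 monomethylation, read after 10 min bead incubation in the dark. Reaction: 20 nM G9a, 500 nM biotin-H3K9 peptide, 20 uM SAM cofactor, 2 h, room temperature, following 15 min enzyme-compound preincubation.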
# Numbers stand for hits; - = inactive; ? = inconclusive; . = no result given; [ ] = remark or other dose. Unless noted, the call rests on the fitted dose curve; in most records, active means well fitted inhibition curve with a large enough effect; inconclusive means small, poorly fitted or top-dose-only effect; inactive means no such curve, though single readings can be large or run the other way.
SMILES,JMJD2A Tudor inh,BAZ2B block,Six1-Eya2 blk,HP1b chromo inh,CtBP-E1A inh,G9a inh
CN(CC(=O)NCc1ccc(F)cc1)S(=O)(=O)c1ccc2[nH]c3c(c2c1)CCCC3,?,40µM,.,-,.,16µM
Cc1ccc(S(=O)(=O)Nc2ccccc2F)cc1C(=O)NCc1ccco1,-,-,-,-,-,-
COCCNc1nc2cc(-c3cccc(Cl)c3)sc2c(=O)n1C,.,.,-,.,-,.
O=C(O)c1ccc2ncsc2c1,20µM,20µM,-,-,-,?
O=C(O)Cc1c(O)ccc2ccccc12,-,-,-,-,-,-[12.7 µM]
CCc1noc(C)c1C(=O)Nc1cccc(S(=O)(=O)N2CCCCCC2)c1,-,-,-,-,-,8.9µM
O=C(CNC1CCCCCC1)Nc1ccc(N2CCCC2)cc1,.,?,.,.,.,28µM
O=C(NCc1ccccc1Cl)c1cc(-c2ccccc2)n[nH]1,-,-,.,-,.,-
CCOc1cc2c(cc1OCC)C(c1c(F)cccc1Cl)CC(=O)N2 (centres undefined),-,-,.,-,.,-
COc1ccccc1C1c2c(ncn(-c3ccccc3)c2=N)Oc2ccc3ccccc3c21 (centres undefined),56µM,.,.,.,.,.
CC(C(=O)NC1CCCC1)N(C(=O)c1ccc(-c2ccccc2)[nH]1)c1ccccc1F (centres undefined),22µM,?,-,-,-,-
Cc1ccc(-n2nc3c(N4CCC(C(=O)N(C)Cc5ccccc5)CC4)nnc(C)c3c2C)cc1,-,-,.,-,.,?
CCCCOc1ccc(S(=O)(=O)n2nc(C)c(S(=O)(=O)N3CCC(C)CC3)c2C)cc1,-,-,.,-,.,-
Cc1nc(C(=O)N2CCc3c([nH]c4ccccc34)C2c2ccccn2)cs1 (centres undefined),-,-,-,-,-,-
Cc1ccc(N2C(=O)[C@@H]3[C@H](C2=O)[C@H]2C=C(C(=O)c4ccccc4)C=CN2[C@@H]3C(=O)c2ccc(Cl)cc2)cc1,-,-,-,-,-,2.2µM
O=C(CN1CCCN(Cc2ccccc2Cl)S1(=O)=O)Nc1ccc2c(c1)OCCO2,-,-,.,-,.,-
CCOc1ccc(-n2c(=O)c3c(C)c(C)sc3n(CC(=O)C(C)(C)C)c2=O)cc1,-,-,.,-,.,-
CC(Sc1nnc(-c2ccco2)n1N)C(=O)NCC1CCCO1 (centres undefined),-,-,-,-,-,-[12.7 µM]
Cc1cccc(NC(=O)CNC(=O)c2ccc3nc[nH]c3c2)c1C,-,50µM,-,-,-,?
N#Cc1ccccc1CSc1nc2ccc(NC(=O)c3ccccc3C(=O)O)cc2s1,-,?,-,-,-,?
CC(=O)c1ccc(NC(=O)C(C)N2CCN(C/C=C/c3ccccc3)CC2)cc1 (centres undefined),-,?,-,-,-,-
O=C1C(=O)N(CCCn2ccnc2)C(c2ccccn2)/C1=C(/O)c1ccccc1 (centres undefined),.,-,.,.,.,50.1µM
CCOC(=O)c1ccc(N2NC(=O)/C(=C/c3ccc(OC(=O)c4ccco4)c(OC)c3)C2=O)cc1,.,?,.,.,.,32µM
COc1cc(NC(=O)Cn2nc(-c3ccc(F)cc3)ccc2=O)ccc1-n1cnnn1,-,.,-,-,.,-
CN1CCN(Cc2coc3c(Cl)cc(Cl)cc3c2=O)CC1,8.9µM,50µM,-,?,.,25µM
SMILES,JMJD2A Tudor inh,BAZ2B block,Six1-Eya2 blk,HP1b chromo inh,CtBP-E1A inh,G9a inh
COC(=O)C1=C(C)N(CC(C)C)C(=O)C1,-,-,-,-,-,40µM
C=CCn1c(-c2cccc(Cl)c2)n[nH]c1=S,10µM,-,-,-,-,2.8µM
CC1CCCN(C(=O)C2CCN(CCCc3ccccc3)CC2)C1 (centres undefined),3.5µM,?,-,?,-,16µM
CNc1ccc(Br)cc(C(=O)/C=C/c2ccc(OC)cc2OC)c1=O,32µM,32µM,-,?,-,7.9µM
Nc1c(C(=O)Nc2cccc(C(=O)O)c2)sc2nc3c(cc12)CCCC3,-,-,-,-,?,45µM
CCc1nnc(NC(=O)CSc2ccc(-c3cccs3)nn2)s1,-,-,-,-,-,-
CCCc1ccccc1OCCNC(C)=O,15.8µM,-,-,-,-,-
NCCN1CCN(S(=O)(=O)c2ccc([N+](=O)[O-])cc2)C=C1c1ccc(Cl)cc1,?,56µM,-,-,-,-[0.501 µM]
CC(C)OC(=O)c1ccc(NC(=O)c2ccccc2)cc1,-,-,-,-,-,-
COc1cccc(CNC(=O)Cn2c(=O)cc(C(F)(F)F)c3c(C)nn(C)c32)c1OC,-,-,.,-,.,-
O=C(NNc1ccccc1)c1sc2ccccc2c1Cl,-,.,.,-,.,.
CCCCCOc1ccc(Br)cc1/C(C)=N/NC1=NCCN1,-[11.4 µM],-,-,-,-,8.9µM
Cc1cccc(/C=N/n2c(-c3ccccc3)n[nH]c2=S)c1O,22.4µM,?,-,50.1µM,-,1.26µM
COCCN(CC(=O)Nc1ccccc1C(F)(F)F)C(=O)c1ccc(-n2cccn2)cc1,-,-,-,-,-,-
COc1ccc(/C=C2\SC(=S)N(CCCC(=O)Nc3ccccc3C(=O)O)C2=O)cc1OC,?,-,-,-,-,-
Cc1ccc(C)c(NC(=O)CCn2nc(C)cc2C)c1,-,-,-,-,-,-[12.7 µM]
Cc1ccn2cc(CNC(=O)c3cccc(C(F)(F)F)c3)nc2c1,-,-,.,-,.,-
COc1cccc(Nc2ncccc2C(=O)NCc2ccccc2)c1,-,-,-,-,-,8.9µM
CC1CC=CC2C1C(=O)N(Cc1ccccc1)C2c1ccc(F)c(Br)c1 (centres undefined),-,.,.,-,.,.
O=C(CSCc1ccc(Cl)cc1)Nc1ccc(Br)cc1C(=O)O,-,-,-,-,-,-
O=C(CCCC(=O)Nc1cccc(Br)c1)N/N=C/c1cc([N+](=O)[O-])ccc1O,?,-,-67.0,-,-81.7,.
Cc1cc(C)nc(SCc2nnc(SCC(=O)Nc3nc(-c4ccccc4)cs3)n2-c2ccccc2)n1,79µM,-,-,-,-,?
